From PubChem BioAssay (EPA / NIEHS)
Inconclusive results are not listed. Active and inactive are the calls of the source. The calls were made as follows: active = hit-call score of the fitted dose curve at least 0.9, where 1 is the maximum; inconclusive = response in the unintended direction; inactive = score below 0.9.

What was measured:
[1] = biological target: Cellular tumor antigen p53 (Homo sapiens) (UniProt P04637); test: TOX21_p53_BLA_p3_ratio: Tox21 HCT-116 p53 Agonism Beta-lactamase Assay, Ratio, Phase 3 (AID 2283596)
How it was run: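 HCT116 p53-bla cells (4000/well) given compound in DMSO (217-fold dilution) after 5 h, incubated 16 h at 37C. CCF4-AM substrate 2 h at room temperature; 460/530 nm emission ratio, gain fitted against DMSO.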

[2] = TOX21_p53_BLA_p4_viability: Viability Assessment in the Tox21 HCT-116 p53 Agonism Beta-lactamase Assay, Phase 4 (AID 2283597);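 also: hits lower the luminescence signal meaning cytotoxicity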
How it was run: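 Cells plated, 5 h pre-incubation; DMSO compounds pinned (217-fold dilution); 16 h, 37C/5% CO2; CCF4-AM 2 h RT; CellTiter-Glo 30 min RT; luminescence read.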

[3] = biological target: Cellular tumor antigen p53 (Homo sapiens) (UniProt P04637); test: TOX21_p53_BLA_p5_ratio: Tox21 HCT-116 p53 Agonism Beta-lactamase Assay, Ratio, Phase 5 (AID 2283599)
How it was run: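 HCT-116 p53-bla cells (4000/well) plated 5 h, dosed with compound (217-fold DMSO dilution) for 16 h at 37 C; CCF4-AM substrate 2 h at room temperature. Activity is the 460/530 nm emission ratio (405 nm excitation), fitted in gain-of-signal direction versus DMSO.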

[4] = biological target: Cellular tumor antigen p53 (Homo sapiens) (UniProt P04637); test: TOX21_p53_BLA_p4_ratio: Tox21 HCT-116 p53 Agonism Beta-lactamase Assay, Ratio, Phase 4 (AID 2283601)
How it was run: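 HCT-116 p53 beta-lactamase reporter cells (4000/well) preincubated 5 h, then compound (217-fold dilution of DMSO stock) for 16 h at 37C. CCF4-AM substrate added 2 h at room temperature; 460/530 nm emission ratio fitted upward versus DMSO.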

[5] = TOX21_p53_BLA_p5_viability: Viability Assessment in the Tox21 HCT-116 p53 Agonism Beta-lactamase Assay, Phase 5 (AID 2283600)
How it was run: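 4000 cells/well; 5 h pre-incubation; DMSO compounds pin-transferred, 217-fold dilution; 16 h, 37C/5% CO2; CCF4-AM 2 h RT; CellTiter-Glo 30 min RT; luminescence.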

[6] = Tanguay_ZF_120hpf_MORT_legacy: (Legacy) Oregon State University Tanguay Lab 120 Hour Post-fertilization zebrafish Assay for Mortality (AID 2283633)
How it was run: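 5D WT zebrafish, chorion removed 4 hpf; 1 embryo/well from 6 hpf; static exposure to 120 hpf, 28C, dark, sealed. Final DMSO 0.64%. Readout: binary mortality, brightfield, 24 + 120 hpf; DMSO as negative control.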

[7] = Tanguay_ZF_120hpf_YSE_legacy: (Legacy) Oregon State University Tanguay Lab 120 Hour Post-fertilization zebrafish Assay for Yolk Sac Edema (AID 2283634)
How it was run: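 Dechorionate (pronase, 4 hpf) → place one 6 hpf embryo per well → static compound exposure, sealed and foil-covered, 28C, to 120 hpf → record yolk sac edema as present or absent. Final DMSO 0.64%.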

[8] = Tanguay_ZF_120hpf_AXIS_legacy: (Legacy) Oregon State University Tanguay Lab 120 Hour Post-fertilization zebrafish Assay for Body Axis Malformation (AID 2283635)
How it was run: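 Chorion is removed with pronase at 4 hpf, then single 6 hpf embryos are dosed (final DMSO 0.64%) and held statically at 28C in sealed, foil-covered plates. At 120 hpf body axis malformation is recorded as present or absent.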

[9] = Tanguay_ZF_120hpf_EYE_legacy: (Legacy) Oregon State University Tanguay Lab 120 Hour Post-fertilization zebrafish Assay for Eye Malformation (AID 2283636)
How it was run: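 Dechorionated Tropical 5D zebrafish embryos, one per well from 6 hpf, static exposure to 120 hpf at 28C, 0.64% DMSO. Eye malformation scored present/absent by brightfield; dead embryos not scored.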

[10] = Tanguay_ZF_120hpf_SNOU_legacy: (Legacy) Oregon State University Tanguay Lab 120 Hour Post-fertilization zebrafish Assay for Snout Malformation (AID 2283637)
How it was run: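 Dechorionated tropical 5D wild-type zebrafish embryos exposed statically from 6 to 120 hpf at 28C, one per well, in 0.64% DMSO. Snout malformation scored as present/absent by brightfield at 120 hpf; dead embryos not scored.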

[11] = Tanguay_ZF_120hpf_JAW_legacy: (Legacy) Oregon State University Tanguay Lab 120 Hour Post-fertilization zebrafish Assay for Jaw Malformation (AID 2283638)
How it was run: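 Steps: dechorionate 4 hpf embryos (pronase); plate 1/well at 6 hpf; add test chemical, 0.64% DMSO final; seal, cover, hold at 28C statically to 120 hpf; score jaw defect presence/absence microscopically. Dead embryos not scored.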

[12] = Tanguay_ZF_120hpf_OTIC_legacy: (Legacy) Oregon State University Tanguay Lab 120 Hour Post-fertilization zebrafish Assay for Otic Vesicle Malformation (AID 2283639)
How it was run: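 Embryos from 5D wild-type adults exposed in plates; DMSO 0.64% v/v final. Sealed, light-protected, 28C, static to 120 hpf. Otic vesicle malformation recorded as binary endpoint; gain-of-signal fitted vs DMSO.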

[13] = Tanguay_ZF_120hpf_PE_legacy: (Legacy) Oregon State University Tanguay Lab 120 Hour Post-fertilization zebrafish Assay for Pericardial Edema (AID 2283640)
How it was run: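 Embryos from wild-type 5D adults were staged, then dosed in 0.64% DMSO. They were kept sealed in the dark at 28C until 120 hpf. Pericardial edema was then recorded as present or absent.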

[14] = Tanguay_ZF_120hpf_BRAI_legacy: (Legacy) Oregon State University Tanguay Lab 120 Hour Post-fertilization zebrafish Assay for Brain Malformation (AID 2283641)
How it was run: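 Wild-type 5D larvae, static waterborne exposure to 120 hpf, 28C, 0.64% v/v DMSO. Brightfield scoring of brain defects, binary; dead embryos excluded. Positive ctrl 5uM trimethyltin chloride.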

[15] = Tanguay_ZF_120hpf_SOMI_legacy: (Legacy) Oregon State University Tanguay Lab 120 Hour Post-fertilization zebrafish Assay for Somite Malformation (AID 2283647)
How it was run: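 Read-out: presence or absence of somite malformation in 120 hpf larvae, gain-of-signal relative to DMSO baseline. Embryos lacked chorion (pronase, 4 hpf) and were exposed statically from 6 hpf at 28C; dead larvae not scored.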

[16] = Tanguay_ZF_120hpf_PFIN_legacy: (Legacy) Oregon State University Tanguay Lab 120 Hour Post-fertilization zebrafish Assay for Pectoral Fin Malformation (AID 2283648);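 also: each larva judged yes or no for fin defect by brightfield with dead larvae skipped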
How it was run: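 Dechorionated Tropical 5D wild-type zebrafish embryos, one per well, statically exposed from 6 to 120 hpf at 28C with 0.64% DMSO final. Pectoral fin malformation scored present/absent by brightfield at 120 hpf; not scored in dead embryos.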

[17] = Tanguay_ZF_120hpf_CFIN_legacy: (Legacy) Oregon State University Tanguay Lab 120 Hour Post-fertilization zebrafish Assay for Caudal Fin Malformation (AID 2283649)
How it was run: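 Binary presence or absence of caudal fin malformation at 120 hpf, read by brightfield microscopy, with DMSO as baseline. Larvae came from 5D wild-type embryos exposed statically from 6 hpf at 28C after pronase dechorionation.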

[18] = Tanguay_ZF_120hpf_PIG_legacy: (Legacy) Oregon State University Tanguay Lab 120 Hour Post-fertilization zebrafish Assay for Pigmentation Malformation (AID 2283650)
How it was run: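 Dechorionated Tropical 5D wild-type embryos, one per well from 6 hpf, statically exposed at 28C in the dark until 120 hpf, 0.64% DMSO final. Pigmentation scored present/absent by brightfield microscopy; dead embryos not scored; fitted versus DMSO.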

[19] = Tanguay_ZF_120hpf_CIRC_legacy: (Legacy) Oregon State University Tanguay Lab 120 Hour Post-fertilization zebrafish Assay for Circulatory Malformation (AID 2283651)
How it was run: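 Read-out: presence or absence of circulatory malformation at 120 hpf, scored by brightfield microscopy, fitted in the gain-of-signal direction against DMSO baseline. Wild-type 5D larvae were exposed from 6 hpf after enzymatic chorion removal.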

[20] = Tanguay_ZF_120hpf_SWIM_legacy: (Legacy) Oregon State University Tanguay Lab 120 Hour Post-fertilization zebrafish Assay for Swim Bladder Malformation (AID 2283654);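 also: swim bladder malformation in each larva scored yes or no under brightfield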
How it was run: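 Dechorionated wild-type Tropical 5D zebrafish embryos, one per well from 6 hpf, were statically exposed at 28C until 120 hpf in 0.64% DMSO. Swim bladder malformation scored as present/absent by brightfield microscopy; not scored in dead larvae.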

Measured: AC50

Cellular tumor antigen p53 (Homo sapiens), sequence (P04637 whole entry, looked up): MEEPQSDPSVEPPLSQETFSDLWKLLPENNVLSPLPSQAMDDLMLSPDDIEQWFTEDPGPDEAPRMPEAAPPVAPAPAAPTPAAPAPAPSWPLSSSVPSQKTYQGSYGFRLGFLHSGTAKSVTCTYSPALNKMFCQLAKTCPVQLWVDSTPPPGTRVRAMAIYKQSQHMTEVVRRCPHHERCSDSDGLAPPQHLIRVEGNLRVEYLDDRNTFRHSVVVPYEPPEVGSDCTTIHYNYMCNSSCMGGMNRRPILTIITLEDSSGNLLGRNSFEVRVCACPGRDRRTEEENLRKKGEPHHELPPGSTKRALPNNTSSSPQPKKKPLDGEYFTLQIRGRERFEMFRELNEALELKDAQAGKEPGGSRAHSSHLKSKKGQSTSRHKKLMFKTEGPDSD

Fc1ccc(Br)cc1
inactive: [1] | [2] | [3] | [4]

CCCCNS(=O)(=O)c1ccc(C)cc1
inactive: [1] | [2] | [3] | [4]

CCCCCCCCCCCCCC(=O)OC(C)C
inactive: [1] | [2] | [3] | [5] | [4]

CCCCOCC(C)O (configuration not stated)
inactive: [1] | [3] | [5]

Oc1ccccc1Cc1ccccc1O
inactive: [1] | [2] | [4]

NC(=O)Nc1ccccc1
inactive: [1] | [2] | [3] | [4]

O=C(O)C1CCC(C(=O)O)CC1 (configuration not stated)
active: [2] 82.4 µM | [4] 85.8 µM
inactive: [1] | [3]

C=C(C)[C@@H]1CC=C(C)CC1
inactive: [1] | [2] | [3] | [4]

CC(=O)CC(=O)Nc1ccccc1C
inactive: [1] | [3] | [5]

O=C(OCCc1ccccc1)c1ccccc1
inactive: [1] | [2] | [3] | [4]

C1CNCCN1
inactive: [1] | [2] | [3] | [5] | [4] | [6] | [7] | [8] | [9] | [10] | [11] | [12] | [13] | [14] | [15] | [16] | [17] | [18] | [19] | [20]

O=C(Oc1ccccc1)c1ccccc1C(=O)Oc1ccccc1
inactive: [1] | [2] | [3] | [4]

CC(CC=O)CC(C)(C)C (configuration not stated)
inactive: [1] | [2] | [4]

CC(C)(C)NC(=O)[C@H]1CC[C@H]2[C@@H]3CC[C@H]4NC(=O)C=C[C@]4(C)[C@H]3CC[C@]12C
inactive: [1] | [2] | [5]

C=CC(C)(CCC=C(C)C)OC(=O)C=Cc1ccccc1 (configuration not stated)
inactive: [1] | [2] | [5]

CCCCc1ccc(Cl)cc1
inactive: [1] | [2] | [5] | [4]

CC(C)c1cc(C(C)C)cc(C(C)C)c1
inactive: [1] | [2] | [4]

N=C1C=CC(=C(c2ccc(N)cc2)c2ccc(N)cc2)C=C1
inactive: [2] | [4]
active: [1] 60.4 µM | [3] 67.3 µM

O=C(Cl)c1ccc(C(=O)Cl)cc1
inactive: [1] | [2] | [3] | [4]

CC1CCC(C(C)(C)S)C(=O)C1 (configuration not stated)
inactive: [1] | [2] | [3] | [4]

CC(C)c1cccc(C(C)C)c1N
inactive: [1] | [3]

CCC[Si](OC)(OC)OC
inactive: [1] | [2] | [3] | [4]

CC(=O)c1ccccc1O
inactive: [1] | [3]

C=CC(=O)OCCCCCCCC(C)C
inactive: [1] | [2] | [5] | [4]

CCC(C)C(=O)OCCc1ccccc1 (configuration not stated)
inactive: [1] | [3] | [5]

CCCCCCO
inactive: [1] | [2] | [5]

CCCCCC[C@@H](O)C/C=C\CCCCCCCC(=O)OCC(O)CO (some centres not stated)
inactive: [1] | [2] | [4]

CCCC(C)C(=O)OCC (configuration not stated)
inactive: [1] | [2] | [4]

Cc1cc(C)n(CO)n1
inactive: [1] | [3] | [5] | [4]

Nc1ncnc2nc[nH]c12
inactive: [1] | [3] | [4]

CC(=O)OC(C)c1ccccc1 (configuration not stated)
inactive: [1] | [3] | [5] | [4]

Cc1ccc(S(=O)(=O)N=C=O)cc1
inactive: [1] | [3] | [5] | [4]

CC(C)OC(=O)c1ccccc1
inactive: [1] | [3] | [4]

C=CC(=O)OCCCCCCCCCC
inactive: [1] | [3] | [5] | [4]

Cc1c(C(=O)c2c[nH]n(C)c2=O)ccc(S(C)(=O)=O)c1C1=NOCC1
inactive: [1] | [3] | [5] | [4]

CC(C)C(=O)OCCOc1ccccc1
inactive: [1] | [3] | [5] | [4]

OCCCc1ccccc1
inactive: [1] | [3] | [4]

CCC1COC(=O)O1 (configuration not stated)
inactive: [1] | [3] | [5] | [4]

CC1=CC(C)C(C=O)CC1 (configuration not stated)
inactive: [1] | [3] | [4]

CCCCCCCCCCCC(=O)OCC
inactive: [1] | [3] | [5] | [4]

CC12CCC(CC1)C(C)(C)O2
inactive: [1] | [3] | [4]

O=C(O)CCCC(=O)O
inactive: [1] | [3] | [5] | [4]

COC(C=C(C)CCC=C(C)C)OC
inactive: [1] | [3] | [5] | [4]

CC(=O)CCC=C(C)C
inactive: [1] | [3] | [5] | [4]

CC/C=C\CCOC(=O)c1ccccc1O
inactive: [1] | [3] | [5] | [4]
